{"source": "PubChem BioAssay AID434982", "about": "(The Scripps Research Institute Molecular Screening Center, 2010)", "note": "Screen size: about 15,000 compounds; about 60 (0.4%) were called active. Many of the other results were omitted from the sample, so actives are more common in it than they were. A number with no mark means an inactive call. Cut-off read from the data, not from the text of the source: active = activation above about 2.2%; inactive = the rest."}
{"experiment": "agonists of NOTCH signaling (AID 434982)", "settings": "NOTCH signaling luciferase reporter cells, luminescence; at 2.5 µM; hits give high values"}
{"smiles": "O=C1/C(=C\\c2ccc3c(c2)OCO3)N2CCC1CC2", "activation": "3.83% (active)"}
{"smiles": "CNC(=O)O/N=C(\\N)Cc1csc2ccc(Cl)cc12", "activation": "0.88%"}
{"smiles": "N#CCN1CCN(c2cccc(Cl)c2)CC1", "activation": "0.33%"}
{"smiles": "CN(C)CC1CCCCC1=O", "note": "(stereo not given)", "activation": "0.24%"}
{"smiles": "Cc1ccc(Oc2c(C)nc(-c3ccccc3)nc2OC(=O)N(C)C)cc1", "activation": "0.1%"}
